# Laboratory results taken from PubChem BioAssay (Tox21).
# Values without a mark were called inactive. Inconclusive results are not listed. Where a call stands in place of a potency, no number is given. Calls of active or inactive are those of the source. Unless noted, calls come from the whole dose curve; as a rule, active = well fitted curve in the direction sought with a large enough effect in the repeat runs; inconclusive = weak or mixed curves; inactive = no such curve, though single readings can be large; an effect the other way counts as inactive or inconclusive.
# Assays:
# [1] = qHTS assay for small molecule agonists of the p53 signaling pathway (AID 651631; calls by dose curve; note: nearly all actives have a fitted effect of over 15% in size)
# Summary of the method: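 HCT-116 cells carrying a beta-lactamase reporter under p53 response elements were dosed with compound for 16 h at 37 °C. LiveBLAzer B/G FRET substrate was then added for 2 h at room temperature, and fluorescence intensity was read to detect pathway agonism.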
# [2] = qHTS assay for small molecules that induce genotoxicity in human embryonic kidney cells expressing luciferase-tagged ATAD5 (AID 651632); note: nearly all actives have a fitted effect of over 15% in size
# Summary of the method: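 HEK293T cells carrying luciferase-tagged ATAD5 were given compound or DMSO vehicle and incubated 16 hr at 37C, 5% CO2. Luciferase activity was read after 30 min at room temperature with Amplite; a rise signals genotoxic stress.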
# [3] = qHTS assay for small molecule agonists of the p53 signaling pathway - cell viability (AID 651633; calls by dose curve;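 note: p53RE-bla HCT reporter cells with a stable beta-lactamase p53 reporter; series mostly up to about 83 µM; nearly all actives have a fitted effect of over 30% in size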)
# Summary of the method: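 p53RE-bla cells, seeded at 4,000 per well and rested 5 h at 37 C/5% CO2, received compounds in DMSO for 16 h at 37 C. CellTiter-Glo was then added, and luminescence was read after 30 min at room temperature to gauge cytotoxicity.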
# [4] = qHTS assay for small molecule disruptors of the mitochondrial membrane potential - cell viability (AID 720634; calls by dose curve;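 note: human HepG2 liver cancer cells; series mostly up to about 83 µM; nearly all actives have a fitted effect of over 20% in size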)
# Summary of the method: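 HepG2 cells, 2,000 per well, attached overnight, then treated 1 hr at 37 C, 5% CO2. Viability read as ATP by CellTiter-Glo luminescence after 30 min at room temperature. Read in the same wells as the m-MPI membrane-potential dye assay.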
# [5] = qHTS assay to test for compound auto fluorescence at 590 nm (red) in HepG2 cells (AID 720674)
# Summary of the method: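 Intrinsic compound fluorescence in the red window (Ex/Em 540/590 nm) is measured in attached HepG2 cells exposed for 1 hr, DMSO vehicle as baseline, benchmarked to Rose Bengal sodium.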
# [6] = qHTS assay to test for compound auto fluorescence at 535 nm (green) in HepG2 cells (AID 720675)
# [7] = qHTS assay to test for compound auto fluorescence at 460 nm (blue) in HEK293 cells (AID 720678)
# Summary of the method: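 Blue-channel (Ex/Em 405/460 nm) intensity measured in HEK293 cultures after overnight compound exposure at 37C; signal expressed relative to triamterene. Cells plated 2,000 per well in 10% dialyzed FBS medium and allowed 4-5 hr to attach.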
# [8] = qHTS assay to test for compound auto fluorescence at 590 nm (red) in HEK293 cells (AID 720679)
# Summary of the method: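 Red-channel autofluorescence (Ex/Em 540/590 nm; Rose Bengal sodium reference) was measured after overnight 37C, 5% CO2 exposure of attached HEK293 cells, 2,000 per well in medium with 10% dialyzed FBS.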
# [9] = qHTS assay to test for compound auto fluorescence at 535 nm (green) in HEK293 cells (AID 720680)
# [10] = qHTS assay to test for compound auto fluorescence at 460 nm (blue) in HEK293 cell free culture (AID 720681)
# Summary of the method: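 Test compounds were pinned into cell-free culture medium (DMEM with 10% FBS) and fluorescence was read directly at Ex/Em 405/460 nm. Signals were expressed as fluorescence equivalents of triamterene, with DMSO vehicle as control.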
# [11] = qHTS assay to test for compound auto fluorescence at 535 nm (green) in HEK293 cell free culture (AID 720682)
# Summary of the method: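 Green-label autofluorescence (485 nm excitation, 535 nm emission) measured on compound added to cell-free culture medium (DMEM, 10% FBS). Output is expressed relative to fluorescein.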
# [12] = qHTS assay to test for compound auto fluorescence at 590 nm (red) in HEK293 cell free culture (AID 720683)
# Summary of the method: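 Tox21 10K library compounds were pinned into cell-free DMEM with 10% FBS and fluorescence was read at excitation 540 nm. Activity is expressed as Rose Bengal sodium equivalency.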
# [13] = qHTS assay to test for compound auto fluorescence at 590 nm (red) in HepG2 cell free culture (AID 720684)
# Summary of the method: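 Measured in medium alone (MEM containing 10% FBS) following pintool addition of compound; emission at 590 nm with 540 nm excitation, referenced to Rose Bengal sodium.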
# [14] = qHTS assay to test for compound auto fluorescence at 460 nm (blue) in HepG2 cell free culture (AID 720685)
# Summary of the method: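 Compound (23 nL) or DMSO pinned into cell-free MEM with 10% FBS; blue fluorescence read at 405/460 nm excitation/emission, expressed as auto-fluorescence equivalency to triamterene.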
# [15] = qHTS assay to test for compound auto fluorescence at 535 nm (green) in HepG2 cell free culture (AID 720686)
# [16] = qHTS assay to test for compound auto fluorescence at 460 nm (blue) in HepG2 cells (AID 720687)
# Summary of the method: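 Cells (2,000/well in MEM with 10% FBS) attached overnight at 37 C, then were exposed to compound or DMSO for 1 hr at 37 C, 5% CO2. Fluorescence read at Ex/Em 405/460 nm, expressed as triamterene-equivalent signal.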
# [17] = target: Glucocorticoid receptor (Homo sapiens) (UniProt P04150); assay: qHTS assay to identify small molecule agonists of the glucocorticoid receptor (GR) signaling pathway (AID 720691; active = well fitted activation curve with a large enough effect in the signal ratio in the repeat runs, not every such curve was filed as active; the % refers to the signal ratio)
# Summary of the method: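 GR-bla HeLa cells carrying a GRE-driven beta-lactamase reporter, exposed to compounds for 18 h at 37 C. Reporter activation read as fluorescence after 2 h with LiveBLAzer B/G FRET substrate at room temperature.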
# [18] = target: Glucocorticoid receptor (Homo sapiens) (UniProt P04150); assay: qHTS assay to identify small molecule antagonists of the glucocorticoid receptor (GR) signaling pathway (AID 720692; active = well fitted inhibition curve with a large enough effect in the signal ratio in the repeat runs, not every such curve was filed as active; the % refers to the signal ratio)
# Summary of the method: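 GR-bla HeLa cells carrying a GRE-driven beta-lactamase reporter received compound after 4 h plating, then dexamethasone (5 nM final). After 18 h at 37C, the FRET substrate was loaded for 2 h at room temperature and fluorescence read.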
# [19] = qHTS assay for small molecules that induce genotoxicity in human embryonic kidney cells expressing luciferase-tagged ATAD5 - cell viability (AID 651634; calls by dose curve; note: nearly all actives have a fitted effect of over 25% in size)
# Summary of the method: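 HEK293T cells carrying luciferase-tagged ATAD5, 2,000 cells/well, exposed to compound for 15.5 hr at 37C. Viability read as live-cell protease activity by CellTiter-Fluor fluorescence after 30 min at 37C.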
# [20] = qHTS assay for small molecule disruptors of the mitochondrial membrane potential (AID 720635); note: potency is the fitted concentration of half-maximal effect
# Summary of the method: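 HepG2 cells (2,000/well) attached overnight at 37C, then took compound for 1 hr at 37C, 5% CO2. Mito-MPS dye was added for 30 min; fluorescence was read at 490/535 nm (monomers) and 540/590 nm (aggregates).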
# Sequence of Glucocorticoid receptor (Homo sapiens) (P04150 whole entry, looked up): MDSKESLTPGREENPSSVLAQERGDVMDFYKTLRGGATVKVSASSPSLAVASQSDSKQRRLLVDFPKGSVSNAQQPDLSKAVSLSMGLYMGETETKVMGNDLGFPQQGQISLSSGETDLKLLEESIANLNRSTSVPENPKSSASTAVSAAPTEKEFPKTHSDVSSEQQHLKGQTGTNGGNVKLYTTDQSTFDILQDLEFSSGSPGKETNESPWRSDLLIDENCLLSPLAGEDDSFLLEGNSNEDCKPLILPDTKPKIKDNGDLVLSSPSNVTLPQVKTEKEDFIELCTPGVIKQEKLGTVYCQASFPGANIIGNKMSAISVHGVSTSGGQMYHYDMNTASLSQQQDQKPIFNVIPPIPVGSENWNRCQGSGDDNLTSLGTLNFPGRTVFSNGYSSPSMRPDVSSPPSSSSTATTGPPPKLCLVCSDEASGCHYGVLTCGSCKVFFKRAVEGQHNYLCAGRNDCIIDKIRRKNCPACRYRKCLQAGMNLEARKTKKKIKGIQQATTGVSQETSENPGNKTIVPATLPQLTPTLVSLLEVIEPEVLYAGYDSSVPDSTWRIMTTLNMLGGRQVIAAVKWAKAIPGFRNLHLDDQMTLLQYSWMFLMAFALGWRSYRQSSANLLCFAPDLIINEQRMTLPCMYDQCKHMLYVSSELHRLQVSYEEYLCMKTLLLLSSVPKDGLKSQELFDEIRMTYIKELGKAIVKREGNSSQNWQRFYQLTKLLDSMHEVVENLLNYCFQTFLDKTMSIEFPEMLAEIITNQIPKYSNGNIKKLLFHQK
structure (smiles),measurement,setting,value
Cn1c(=O)c2[nH]c(Br)nc2n(C)c1=O,outcome,[1],inactive
same,outcome,[2],inactive
same,outcome,[3],inactive
same,outcome,[4],inactive
same,outcome,[5],inactive
same,outcome,[6],inactive
same,outcome,[7],inactive
same,outcome,[8],inactive
same,outcome,[9],inactive
same,outcome,[10],inactive
same,outcome,[11],inactive
same,outcome,[12],inactive
same,outcome,[13],inactive
same,outcome,[14],inactive
same,outcome,[15],inactive
same,outcome,[16],inactive
same,Potency,[17],inactive
same,outcome,[18],inactive
CC(=O)CC(=O)OC(C)(C)C,outcome,[1],inactive
same,outcome,[2],inactive
same,Potency,[19],inactive
same,outcome,[4],inactive
same,Potency,[20],inactive
same,outcome,[5],inactive
same,outcome,[6],inactive
same,outcome,[7],inactive
same,outcome,[8],inactive
same,outcome,[9],inactive
same,outcome,[10],inactive
same,outcome,[11],inactive
same,outcome,[12],inactive
same,outcome,[13],inactive
same,outcome,[14],inactive
same,outcome,[15],inactive
same,outcome,[16],inactive
same,Potency,[17],inactive
CCCCCCCCCCCCCCC(=O)NC(CO)CCCCCCCCCCCCCC (stereo not given),outcome,[1],inactive
same,outcome,[3],inactive
same,Potency,[19],inactive
same,outcome,[4],inactive
same,outcome,[5],inactive
same,outcome,[6],inactive
same,outcome,[7],inactive
same,outcome,[8],inactive
same,outcome,[9],inactive
same,outcome,[10],inactive
same,outcome,[11],inactive
same,outcome,[12],inactive
same,outcome,[13],inactive
same,outcome,[14],inactive
same,outcome,[15],inactive
same,outcome,[16],inactive
same,Potency,[17],inactive
OCC1(CO)COCOC1,outcome,[1],inactive
same,outcome,[3],inactive
same,Potency,[19],inactive
same,outcome,[4],inactive
same,outcome,[5],inactive
same,outcome,[6],inactive
same,outcome,[7],inactive
same,outcome,[8],inactive
same,outcome,[9],inactive
same,outcome,[11],inactive
same,outcome,[12],inactive
same,outcome,[13],inactive
same,outcome,[14],inactive
same,outcome,[15],inactive
same,outcome,[16],inactive
same,Potency,[17],inactive
O=C(O)CCCCCC(=O)O,outcome,[1],inactive
same,outcome,[3],inactive
same,Potency,[19],inactive
same,outcome,[4],inactive
same,Potency,[20],inactive
same,outcome,[5],inactive
same,outcome,[6],inactive
same,outcome,[7],inactive
same,outcome,[8],inactive
same,outcome,[9],inactive
same,outcome,[10],inactive
same,outcome,[11],inactive
same,outcome,[12],inactive
same,outcome,[13],inactive
same,outcome,[14],inactive
same,outcome,[15],inactive
same,outcome,[16],inactive
same,Potency,[17],inactive
same,outcome,[18],inactive
[O]=[Mo](=[O])=[O],outcome,[1],inactive
same,outcome,[3],inactive
same,Potency,[19],inactive
same,outcome,[4],inactive
same,Potency,[20],inactive
same,"fluorescence, relative to Rose Bengal",[5],-0.0279% [at 18.6 µM]
same,"fluorescence, % of fluorescein control",[6],0.0234% [at 18.6 µM]
same,"fluorescence, % of triamterene",[7],0.132% [at 18.6 µM]
same,"fluorescence, % of fluorescent control",[8],0.419% [at 18.6 µM]
same,"fluorescence, % of fluorescein",[9],-0.0315% [at 18.6 µM]
same,"fluorescence, % of fluorescent control",[10],0.0055% [at 18.6 µM]
same,activity change,[11],0.118% [at 18.6 µM]
same,"fluorescence, % of fluorescent control",[12],0.0845% [at 18.6 µM]
same,"fluorescence, % of Rose Bengal",[13],0.0301% [at 18.6 µM]
same,"fluorescence, % of fluorescent control",[14],0.041% [at 18.6 µM]
same,"fluorescence, % of fluorescein control",[15],-0.0406% [at 18.6 µM]
same,"fluorescence, % of fluorescent control",[16],0.0613% [at 18.6 µM]
same,Potency,[17],inactive
same,outcome,[18],inactive
Cc1ccccc1C(N)=O,outcome,[1],inactive
same,outcome,[3],inactive
same,Potency,[19],inactive
same,outcome,[4],inactive
same,Potency,[20],inactive
same,outcome,[5],inactive
same,outcome,[6],inactive
same,outcome,[7],inactive
same,outcome,[8],inactive
same,outcome,[9],inactive
same,outcome,[10],inactive
same,outcome,[11],inactive
same,outcome,[12],inactive
same,outcome,[13],inactive
same,outcome,[14],inactive
same,outcome,[15],inactive
same,outcome,[16],inactive
same,Potency,[17],inactive
same,outcome,[18],inactive
CCC[C@@H]1C[C@@H](C(=O)N[C@@H]([C@H]2O[C@H](SC)[C@H](O)[C@@H](O)[C@H]2O)[C@@H](C)O)N(C)C1,outcome,[1],inactive
same,outcome,[3],inactive
same,Potency,[19],inactive
same,outcome,[4],inactive
same,outcome,[5],inactive
same,outcome,[6],inactive
same,outcome,[7],inactive
same,outcome,[8],inactive
same,outcome,[9],inactive
same,outcome,[11],inactive
same,outcome,[12],inactive
same,outcome,[13],inactive
same,outcome,[15],inactive
same,Potency,[17],inactive
same,outcome,[18],inactive
CCOc1cccc(N)c1,outcome,[1],inactive
same,outcome,[3],inactive
same,Potency,[19],inactive
same,outcome,[4],inactive
same,Potency,[20],inactive
same,outcome,[5],inactive
same,outcome,[6],inactive
same,outcome,[7],inactive
same,outcome,[8],inactive
same,outcome,[9],inactive
same,outcome,[10],inactive
same,outcome,[11],inactive
same,outcome,[12],inactive
same,outcome,[13],inactive
same,outcome,[14],inactive
same,outcome,[15],inactive
same,outcome,[16],inactive
CCO[Si](CC)(OCC)OCC,outcome,[1],inactive
same,outcome,[3],inactive
same,Potency,[19],inactive
same,outcome,[4],inactive
same,Potency,[20],61.1 µM (active)
same,outcome,[5],inactive
same,outcome,[6],inactive
same,outcome,[7],inactive
same,outcome,[8],inactive
same,outcome,[9],inactive
same,outcome,[10],inactive
same,outcome,[11],inactive
same,outcome,[12],inactive
same,outcome,[13],inactive
same,outcome,[15],inactive
same,outcome,[16],inactive
Cc1ccc(C(=O)O)cc1[N+](=O)[O-],outcome,[2],inactive
same,outcome,[3],inactive
same,Potency,[19],inactive
same,outcome,[4],inactive
same,Potency,[20],inactive
same,outcome,[5],inactive
same,outcome,[6],inactive
same,outcome,[7],inactive
same,outcome,[8],inactive
same,outcome,[9],inactive
same,outcome,[10],inactive
same,outcome,[11],inactive
same,outcome,[12],inactive
same,outcome,[13],inactive
same,outcome,[14],inactive
same,outcome,[15],inactive
CCCCCC/C=C/C(=O)OC,outcome,[1],inactive
same,outcome,[3],inactive
same,Potency,[19],inactive
same,outcome,[4],inactive
same,outcome,[5],inactive
same,outcome,[6],inactive
same,outcome,[7],inactive
same,outcome,[8],inactive
same,outcome,[9],inactive
same,outcome,[10],inactive
same,outcome,[11],inactive
same,outcome,[12],inactive
same,outcome,[13],inactive
same,outcome,[14],inactive
same,outcome,[15],inactive
same,Potency,[17],inactive
same,outcome,[18],inactive
O=C[O][Al]([O]C=O)[O]C=O,outcome,[1],inactive
same,outcome,[3],inactive
same,outcome,[4],inactive
same,outcome,[5],inactive
same,outcome,[6],inactive
same,outcome,[7],inactive
same,outcome,[8],inactive
same,outcome,[9],inactive
same,outcome,[10],inactive
same,outcome,[11],inactive
same,outcome,[12],inactive
same,outcome,[13],inactive
same,outcome,[14],inactive
same,outcome,[15],inactive
same,outcome,[16],inactive
same,Potency,[17],inactive
CCc1occc(=O)c1O,outcome,[1],inactive
same,outcome,[3],inactive
same,Potency,[19],inactive
same,outcome,[4],inactive
same,outcome,[5],inactive
same,outcome,[6],inactive
same,outcome,[7],inactive
same,outcome,[8],inactive
same,outcome,[9],inactive
same,outcome,[10],inactive
same,outcome,[11],inactive
same,outcome,[12],inactive
same,outcome,[13],inactive
same,outcome,[14],inactive
same,outcome,[15],inactive
same,outcome,[16],inactive
same,Potency,[17],inactive
